# Reference: PubChem BioAssay AID2315 (National Center for Advancing Translational Sciences (NCATS), 2010)
# The campaign covered roughly 290,000 compounds. About 27,000 (9.3%) were called active. No stated cut-off is given here; in the data, active means inhibition mostly above about 28% (no sharp cut-off); inactive means mostly below about 43%. The entries come from a sample that favours actives as a whole.
# Assay: A qHTS for Small Molecule Inhibitors of Shiga Toxin; further: 0% is about no effect
# Details: Vero cells, Shiga toxin protein synthesis inhibition reporter; at 38.7 µM, hits give high values
row,SMILES,inhibition
1,Cc1ccc(C(=O)Oc2ccc(C(=S)N3CCOCC3)cc2)cc1,3.46% (inactive)
2,COC(=O)CN1C(=O)[C@H]2[C@@H](/C=C/c3ccccc3)N3C(=O)CN(Cc4ccccc4)C(=O)[C@@]3(Cc3ccccc3)[C@H]2C1=O,-2.54% (inactive)
3,CCOc1ccc(C(C)=O)cc1COC(=O)c1cnc(Cl)c(Cl)c1,14.4% (inactive)
4,CC(=O)Nc1ccc(-c2csc(NC(=O)Nc3ccccc3)n2)cc1,42% (inactive)
5,CCc1ccc(NC(=O)CN2C(=O)COc3ccc(S(=O)(=O)N4CCCC4)cc32)cc1,-5.17% (inactive)
6,C=CCNC(=O)c1ccc(C)c(Br)c1,19.7% (active)
7,C=C1CCN(C(CC(C)C)C(=O)N2CCOCC2)S(=O)(=O)c2ccccc21 (configuration not stated),-4.26% (inactive)
8,O=C(COC(=O)/C(=C/c1cccs1)c1cccs1)NCc1ccccc1Cl,13.7% (inactive)
9,CCc1ccc(-c2nc(SCC(=O)NC3CCCC3)n[nH]2)cc1,22.7% (active)
10,CCOC(=O)C1CN(S(=O)(=O)c2ccc(OC)cc2)c2cc(Cl)ccc2O1 (configuration not stated),-12.8% (inactive)
11,N/C(=N\OC(=O)CCC1CCCCC1)c1ccccn1,84.9% (active)
12,C/C=C(/C)C(=O)O[C@@H]1c2cc3c(c4c2[C@@]2(CO4)C(=O)C(OC)=C(OC)C=C2C[C@@H](C)[C@H]1C)OCO3,-12.4% (inactive)
13,CC(=O)c1c(C)oc2ccc(NS(=O)(=O)c3ccccc3)cc12,-6.31% (inactive)
14,CC(=O)Nc1ccc(NC(=O)CCCNC(=O)c2ccc(Cl)cc2)cc1,3.88% (inactive)
15,O=C(N/N=C/c1c(Cl)[nH]c2ccccc12)c1sc2ccccc2c1Cl,-0.233% (inactive)
16,O=C(N/N=C/c1cccc([N+](=O)[O-])c1)c1ccncc1,22.3% (inactive)
17,CCCCCCC(=O)N(O)C1CC(=O)N(c2ccccc2)C1=O (configuration not stated),-2.28% (inactive)
18,CC(CN1CCOCC1)OC(=O)c1ccc(Cl)cc1Cl (configuration not stated),38.1% (inactive)
19,Cc1ccc(NS(=O)(=O)c2ccc(C(C)(C)C)cc2)cn1,1.36% (inactive)
20,Cc1ccnc(NC(=O)c2ccco2)n1,24.9% (inactive)
21,Cc1cccc(NC(=O)C2CCCN(C(=O)NCc3ccccc3)C2)c1C (configuration not stated),14.7% (inactive)
22,O=C(c1cc2c(s1)CCC2)N1CCN(c2ccccc2)CC1,44.1% (inactive)
23,Cc1cccc(NC(=S)NCCc2ccc(Cl)cc2)c1C,41.2% (inactive)
24,O=C(Nc1ccc2c(c1)OCCO2)c1ccc(Cl)c(S(=O)(=O)N2CCCCC2)c1,147% (active)
25,Cc1cccc(C)c1NC(=O)COC(=O)c1ccccc1O,-4.8% (inactive)

row,SMILES,inhibition
1,c1ccc(-n2ncc3c2ncn2c(C4CCCCC4)nnc32)cc1,11.5% (inactive)
2,CCOC(=O)COn1c(=O)c(-c2ccc(OCC)cc2)[n+]([O-])c2ccccc21,44.1% (inactive)
3,O=C(C1CCC(=O)N(C2CC2)C1)N1CCN(c2ccc(Cl)cc2)CC1 (configuration not stated),-16% (inactive)
4,CC1=C(C(=O)OC2CCCCC2)C(c2ccccc2F)NC(=O)N1 (configuration not stated),4.41% (inactive)
5,COc1cc(CO)ccc1OCC(=O)Nc1cccc2ccccc12,-2.74% (inactive)
6,O=C1C2C(c3ccccc3)CC=CC2C(c2ccoc2)N1Cc1ccccc1 (configuration not stated),-1.21% (inactive)
7,COc1ccc(Cl)cc1-n1c(=S)sc2c(=O)n(-c3ccc(F)cc3)c(SCC(=O)O)nc21,19.4% (inactive)
8,CCn1nnnc1SCC(=O)Nc1ccc(N(C)C)cc1,44.2% (active)
9,COc1ccccc1NC(=O)c1ccc(C)s1,73.7% (active)
10,Cc1nn(CC(=O)NCC2CCCO2)c(=O)c2cc3ccccc3n12 (configuration not stated),1.03% (inactive)
11,O=C(Nc1cccc2ccccc12)N1CCN(Cc2ccc3c(c2)OCO3)CC1,-3.81% (inactive)
12,CS(=O)(=O)N1CCc2cc(C(=O)Nc3ccccc3)ccc21,3.54% (inactive)
13,O=C(Nc1ccc(Br)cc1F)C1CC(=O)N(C2CCCCC2)C1 (configuration not stated),0.452% (inactive)
14,CN1CCN(Cc2c(O)ccc3c2oc(=O)c2ccccc23)CC1,23.3% (inactive)
15,CC(=O)Nc1ccc(S(=O)(=O)NC2(C(F)(F)F)C(=O)Nc3c2c(=O)[nH]c(=O)n3Cc2ccccc2)cc1 (configuration not stated),-2.93% (inactive)
16,COc1cccc(C(=O)Nc2nnc(S(=O)(=O)N(C)c3ccccc3)s2)c1,3.08% (inactive)
17,COc1cc2c(cc1OC)C(C(=O)NCc1ccco1)C1c3ccccc3CCN1C2=O (configuration not stated),-23.5% (inactive)
18,NNC(=O)CNC(c1ccccc1)c1cc(Cl)ccc1NC(=O)c1ccccc1 (configuration not stated),-4.52% (inactive)
19,CC(C)C(=O)NCc1cc(-c2ccc(Cl)cc2)no1,10.8% (inactive)
20,Cc1ccc(-n2c(C)cc(/C=C(\C#N)C(=O)NCC3CCCO3)c2C)cc1 (configuration not stated),108% (active)
21,CSc1ncccc1C(=O)Nc1nc2ccc(F)cc2s1,138% (active)
22,COc1cc(OC)cc(C(=O)NCCCn2ccnc2)c1,13.8% (inactive)
23,Cc1ccnc(NC(=O)CCNS(=O)(=O)c2ccc(C)c(C)c2)c1,75.2% (active)
24,O=C(NCCCN1CCOCC1)c1cc(-c2ccccc2F)no1,54.8% (active)
25,O=C(NN=C1CCC(=NNC(=O)c2cccnc2)CC1)c1cccnc1,45.2% (inactive)

row,SMILES,inhibition
1,O=C(Cc1ccsc1)N1CCN(S(=O)(=O)c2cc(C(F)(F)F)cc(C(F)(F)F)c2)CC1,-17.3% (inactive)
2,CCCn1nc(NS(=O)(=O)c2ccc(F)cc2)c2cc3ccccc3nc21,-7.87% (inactive)
3,CCN(CC)CCN(C(=O)c1ccc(S(=O)(=O)N2CCOCC2)cc1)c1nc2cc3c(cc2s1)OCCO3,44.5% (active)
4,COCCCC1CCN(C(=O)C2CCC(=O)N(C3CCCCCC3)C2)CC1 (configuration not stated),-6.64% (inactive)
5,COc1ccc(OC)c(CNC(=O)c2cc(=O)[nH]c3ccc(S(=O)(=O)N4CCCC4)cc23)c1,-3.87% (inactive)
6,C=CCC1=C/C(=C\c2c(N)n3nc(CC(=O)N4CCOCC4)sc3nc2=O)C=C(OC)C1=O,-1.44% (inactive)
7,CCn1cc(C(=O)N[C@@H](C)C(=O)NCCO)c(=O)c2cc3c(cc21)OCO3,-6.09% (inactive)
8,Cc1nc(-c2ccc(Cl)cc2)sc1C(=O)NN,-18.4% (inactive)
9,CCOC(=O)C1(Cc2ccc(Cl)cc2)CCN(C(=O)C2=NNC(=O)CC2)CC1,-6.2% (inactive)
10,O=C(NCc1ccc2c(c1)OCO2)c1ccc(Cl)s1,50.7% (inactive)
11,CC1CN(C(=O)CCC(=O)NC2CCN(Cc3ccccc3)CC2)c2ccccc2O1 (configuration not stated),10.3% (inactive)
12,CN(C)c1ccc(C(CC(=O)O)C(=O)O)cc1 (configuration not stated),73.8% (active)
13,O=C1c2ccccc2C(=O)C1c1ccccc1F,-16.3% (inactive)
14,COc1cc2c(cc1OC)C(c1ccccc1Br)NC(=O)C2 (configuration not stated),-13.7% (inactive)
15,CCc1ccc(S(=O)(=O)N/N=C\c2ccc([N+](=O)[O-])o2)cc1,9.6% (inactive)
16,O=C(NC(=S)Nc1ccc(NC(=O)c2cccs2)cc1)c1ccc([N+](=O)[O-])cc1,36.1% (inactive)
17,c1ccc(CSc2nnc(-c3ccco3)c(-c3ccco3)n2)cc1,-7.92% (inactive)
18,O=C1/C(=C/c2ccc(F)cc2)SC(=S)N1CCCC(=O)N1CCCCC1CCO (configuration not stated),-4.46% (inactive)
19,O=C(NC1CCCC1)C(=O)c1c[nH]c2ccccc12,60.6% (active)
20,CCOc1ccc(C(O)Cc2nc3ccccc3n2C)cc1 (configuration not stated),61.7% (active)
21,CCn1cc(/C=C(\NC(=O)c2cc(OC)c(OC)c(OC)c2)C(=O)N2CCN(C)CC2)c2ccccc21,-5.81% (inactive)
22,COc1ccc(C2CC(c3cccs3)=NN2c2ccc(F)cc2)cc1OC (configuration not stated),26.5% (inactive)
23,C/C(=N\NC(=O)c1ccoc1C)c1ccccc1O,104% (active)
24,Cc1ccc(S(=O)(=O)/N=C(/Nc2ccccn2)c2ccc(Cl)cc2)cc1,31.5% (active)
25,CC(=O)c1ccc(N2CCN(C(=O)c3ccc4nc[nH]c4c3)CC2)cc1,29.9% (active)

row,SMILES,inhibition
1,COc1ccc(C(=O)NC(=S)Nc2ccccc2N2CCN(S(C)(=O)=O)CC2)cc1OC,-2.05% (inactive)
2,COc1cc(OC)c(C(=O)Nc2ccccc2-c2ccccc2)cc1OC,-5.65% (inactive)
3,COc1ccc(C2=NS(=O)(=O)N(C)C(C(=O)N(C)Cc3ccccc3)=C2)cc1,0.266% (inactive)
4,CCC(C)Cn1c(O)cc2nn(-c3nc4ccccc4s3)c(=O)c-2c1C (configuration not stated),29.1% (inactive)
5,CC1CCN(C(=O)c2ccccc2NC(=O)Cc2ccccc2)CC1,13.5% (inactive)
6,COC(=O)c1cc(-c2cccs2)nc2ccccc12,-1.63% (inactive)
7,COc1ccc(-c2csc3nc(-c4ccccc4F)oc(=O)c23)cc1OC,1.32% (inactive)
8,CN(C)CCN(C(=O)C1CCCCC1)c1nc2cc3c(cc2s1)OCO3,-7.68% (inactive)
9,N#Cc1ccc(CSc2nnc(-c3ccccn3)n2-c2ccc(Cl)cc2)cc1,9.81% (inactive)
10,CCOC(=O)C1CCN(S(=O)(=O)c2c(C)noc2C)CC1,30.7% (inactive)
11,Cn1ncc2c(N3CCCCC3)nc(NCCCO)nc21,1.02% (inactive)
12,CCc1ccc(NC(=O)CCNS(=O)(=O)c2cccs2)cc1,53.4% (active)
13,Cc1ccc(NC(=S)N/N=C2/CCCc3c(C)cc(C)cc32)cc1,-4.99% (inactive)
14,CC(C)CNS(=O)(=O)c1ccc(OCC(=O)Nc2ccc3c(c2)OCO3)c(Cl)c1,-2.63% (inactive)
15,c1cnc(Nc2nc(-c3ccc4ccccc4c3)cs2)nc1,154% (active)
16,O=C(N/N=C/c1ccc2c(c1)OCO2)c1ccc(Cn2cc([N+](=O)[O-])cn2)o1,39.5% (active)
17,CC(=O)c1sc(NC(=O)CCCOc2ccccc2C)nc1C,-15.8% (inactive)
18,CC(=O)Nc1ccc(C(=O)Nc2nc(-c3cc(C)n(Cc4ccccc4)c3C)cs2)cc1,-6.21% (inactive)
19,COc1cccc(NC(=O)CN(C)C(=O)c2ccccc2CCc2ccccc2)c1,16.1% (inactive)
20,CCOC(=O)c1nc(-c2ccc3c(c2)OCO3)[nH]c1C,41% (active)
21,Cc1ccc(N2CCN(C3=NC(=O)/C(=C\c4cccs4)S3)CC2)cc1,-4.1% (inactive)
22,C(=N\Nc1ccc2ccccc2n1)/c1ccc2c(c1)OCO2,4.21% (inactive)
